Data published in PubChem BioAssay (Tox21).
Values without a mark were called inactive. The call rests on the fitted dose curve.

Biological target: Thyrotropin-releasing hormone receptor (Homo sapiens) (UniProt P34981)
Assay: qHTS assay to identify small molecule agonists of the thyrotropin-releasing hormone receptor (TRHR) signaling pathway (AID 1346891);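 further: HEK293 cells expressing TRHR with calcium dye readout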
Conditions: TRHR-HEK293 calcium fluorescence, agonist mode; series mostly up to 57.6 µM; activation: at the top concentration
Text: National Center for Advancing Translational Sciences [NCATS] NIH Chemical Genomics Center [NCGC] U.S. Environmental Protection Agency [EPA] National Institutes of Environmental Health Sciences [NIEHS] National Toxicology Program [NTP] Assay overview: Thyrotropin-releasing hormone (TRH) receptor (TRHR) is a G-protein-coupled receptor which binds the tripeptide thyrotropin releasing hormone. TRHR is found in the brain and, when bound by TRH, acts (through phospholipase C) to increase intracellular inositol trisphosphate. It plays a crucial role in the anterior pituitary where it controls the synthesis and secretion of thyroid stimulating hormone and prolactin. The TRHR-Hek293 assay is a cell-based assay, and it has the potential to screen G protein-coupled receptors. A compound/drug can either activate (agonist) or suppress (antagonist) GPCRs that can be monitored by levels of intracellular calcium. Using this assay, the Tox21 10K compound library was screened to identify potential TRHR agonists.
Assay Protocol Summary: The TRHR-Hek293 cells were dispensed at 1500cells/4uL/well in 1536-well black-clear bottom plates using a Multidrop dispenser. After the assay plates were incubated at a 37 C/5% CO2 incubator for 18 hours, 4 uL of Dye-Loading Solution was added to each well. The plates were incubated at 37 C for 2 hours. For agonist mode, 23 nL of compounds dissolved in DMSO, positive controls or DMSO only was transferred to the assay plate by a pin tool. The fluorescence intensity in the plates was measured using FDSS 7000EX kinetic plate reader for 3 min at 1 sec intervals. Each test compound was measured at 15 concentrations and in triplicates.
On the % scale 0 is the no-effect control and ±100 the full control effect.

Thyrotropin-releasing hormone receptor (Homo sapiens), sequence (P34981 whole entry, looked up): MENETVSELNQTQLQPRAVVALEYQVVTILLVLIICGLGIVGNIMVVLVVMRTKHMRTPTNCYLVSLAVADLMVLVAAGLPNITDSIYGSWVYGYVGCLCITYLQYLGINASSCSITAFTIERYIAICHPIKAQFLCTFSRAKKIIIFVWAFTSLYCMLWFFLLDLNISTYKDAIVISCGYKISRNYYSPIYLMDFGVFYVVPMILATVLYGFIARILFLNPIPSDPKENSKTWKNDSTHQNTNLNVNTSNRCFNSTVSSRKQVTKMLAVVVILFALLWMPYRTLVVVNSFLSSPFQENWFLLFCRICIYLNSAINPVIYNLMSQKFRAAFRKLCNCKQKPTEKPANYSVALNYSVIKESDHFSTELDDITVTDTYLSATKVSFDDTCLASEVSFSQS

| SMILES | activation |
| --- | --- |
| O=C(O)c1ccc(CO)o1 | 0.0531% |
| CCCCN(CCCC)C(=S)SSC(=S)N(CCCC)CCCC | -0.0226% |
| CNCCCC1c2ccccc2C=Cc2ccccc21 | 1.98% [at 26.5 µM] |
| CCCC(=O)O[C@]1(C(=O)COC(=O)CC)CC[C@H]2[C@@H]3CCC4=CC(=O)CC[C@]4(C)[C@H]3[C@@H](O)C[C@@]21C | -0.132% [at 11.8 µM] |
| CC(=O)OCC(=O)[C@H]1CC[C@H]2[C@@H]3CCC4=CC(=O)CC[C@]4(C)[C@H]3CC[C@]12C | 2.1% [at 26.5 µM] |
| Nc1nccs1 | -0.0874% |
| Cc1occc1C(=O)Nc1ccc(C(=O)N2CCC(F)(F)/C(=C\C(=O)N3CCC(N4CCCCC4)CC3)c3ccccc32)cc1 | -0.0705% [at 26.5 µM] |
| CN(C(=O)C(Cl)Cl)c1ccc(OC(=O)c2ccco2)cc1 | -0.0275% [at 26.5 µM] |
| CCOC(=O)N1CCC(n2c(=O)[nH]c3cc(Cl)ccc32)CC1 | 0.645% [at 26.5 µM] |
| CC1=CC(=O)CC(C)(C)C1(O)/C=C/C(C)=C\C(=O)O (stereo not given) | -0.0985% |
| Cc1ccnc2ccccc12 | -0.329% |
| CNC(=O)N(c1ccccc1)c1ccccc1 | 0.0395% |
| Nc1c(I)cc(I)c(C(=O)N(CCC(=O)O)c2ccccc2)c1I | 2.66% [at 26.5 µM] |
| COc1cc2c(N3CCN(C(=O)Nc4ccc(OC(C)C)cc4)CC3)ncnc2cc1OCCCN1CCCCC1 | -0.102% [at 26.5 µM] |
| CN1CCN(c2c(F)cc3c(=O)c(C(=O)O)cn4c3c2OCN4C)CC1 | 0.19% [at 11.8 µM] |
| CCOC(=O)c1ccccc1OC | 2.36% |
| OC(CCCN1CCCCC1)(c1ccccc1)c1ccccc1 | 1.3% [at 26.5 µM] |
| Cc1nccn1-c1ccc(Sc2cccc(C3(C(N)=O)CCOCC3)c2)cc1 | -1.21% |
| Cn1c(=O)c2c(ncn2CC(=O)O)n(C)c1=O | -0.0602% [at 26.5 µM] |
| [O]=[Bi] | -0.278% [at 5.23 µM] |

| SMILES | activation |
| --- | --- |
| COC(OC)(C(=O)c1ccccc1)c1ccccc1 | 0.85% |
| CC1=C(C=O)C(C)(C)CCC1 | -0.608% |
| CC1CC(O)CC(C)(C)C1 (stereo not given) | -0.16% |
| c1ccc(COCc2ccccc2)cc1 | -0.0353% |
| CCC(Cc1ccccc1)(C(=O)c1ccc(N2CCOCC2)cc1)N(C)C (stereo not given) | 0.526% |
| CCCCCCCCCCCC[N+](C)(C)CCCS(=O)(=O)[O-] | -0.0208% |
| Fc1ccccc1[C@@H](F)COC1CCC(Nc2ncnc3[nH]ncc23)CC1 (stereo not given in full) | 5.63% |
| C[C@@H]1C[C@H]2[C@@H]3CCC4=CC(=O)C=C[C@]4(C)[C@@]3(F)[C@@H](O)C[C@]2(C)[C@H]1C(=O)CO | 2.61% [at 26.5 µM] |
| CCC(=O)Oc1ccc(/C(CC)=C(\CC)c2ccc(OC(=O)CC)cc2)cc1 | 0.114% |
| CC(=O)[C@H]1CC[C@H]2[C@@H]3C=CC4=CC(=O)CC[C@@]4(C)[C@@H]3CC[C@]12C | 0.548% [at 26.5 µM] |
| O=S(=O)(c1ccccc1)c1ccc(Cl)cc1 | 0.0156% |
| CCNC(=O)N1CCN(CCCC(c2ccc(F)cc2)c2ccc(F)cc2)CC1 | 3.96% [at 26.5 µM] |
| O=C(CCCCCCCCC#CI)Oc1ccccc1 | -0.247% [at 26.5 µM] |
| O=C(CCCN1CCN(c2ccc(F)cc2)CC1)NC1c2ccccc2CSc2ccccc21 (stereo not given) | -0.115% [at 26.5 µM] |
| CCCCCC=CCC=CCCCCCCCC(=O)OCC | -0.302% [at 26.5 µM] |
| O=C(CCC1CCN(Cc2ccccc2)CC1)c1ccc2c(c1)NCCCC2 | 1.53% [at 26.5 µM] |
| Nc1ccc(S(=O)(=O)O)cc1 | 0.0643% |
| CCCCCCOC(=O)C(C)C | 0.322% |
| CCC(C(=O)OCCN(CC)CC)c1ccccc1 (stereo not given) | 0.291% [at 26.5 µM] |
| Cc1ccc(S)cc1 | -0.0406% |
